# In PubChem BioAssay (Tox21):
# Where “and” joins values, the source holds several entries; their conditions need not be identical. Equal values may be shown once. Inconclusive results are not listed. Entries that show only a call come without a potency. Calls of active or inactive are those of the source. Unless noted, calls follow the shape of the dose curve; as a rule, active = well fitted curve in the direction sought with a large enough effect in the repeat runs; inconclusive = weak or mixed curves; inactive = no such curve, though single readings can be large; an effect the other way counts as inactive or inconclusive.
# Assays:
# [1] = A CellTox Green Cytotoxicity Assay to monitor cytotoxicity in HepG2 cells - 8 hour (AID 1224890); also: nearly all actives have a fitted effect of over 45% in size; also: potency is read from the fitted curve at half-maximal effect
# Procedure, shortened: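 HepG2 cells, 600/well, preincubated 5 h with CellTox Green dye, then exposed to Tox21 compounds in DMSO at 37 C for up to 40 h. Dead-cell DNA fluorescence read at the indicated time point.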
# [2] = qHTS assay to identify small molecule antagonists of the estrogen receptor alpha (ER-alpha) signaling pathway using the BG1 cell line in the presence of 0.1 nM 17-beta-estradiol - cell viability counter screen (AID 1259241); also: nearly all actives have a fitted effect of over 40% in size; also: potency is read from the fitted curve at half-maximal effect
# Procedure, shortened: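 VM7Luc4E2, 4,000 cells/well, phenol red-free medium + 10% charcoal-stripped FBS; 24 hr plating; cpd + 0.1 nM E2 final, 22 hr 37C/5% CO2; CellTiter-Fluor 30 min, fluorescence.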
# [3] = qHTS assay to identify small molecule antagonists of the androgen receptor (AR) signaling pathway using the MDA cell line in the presence of 0.5 nM R1881 - cell viability counter screen (AID 1259242); also: nearly all actives have a fitted effect of over 45% in size; also: potency is read from the fitted curve at half-maximal effect
# Procedure, shortened: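 MDA-kb2 cells (MMTV-luciferase, AR/GR responsive) were treated with compounds plus 0.5 nM R1881 (final) for 16 hr at 37C, 0% CO2. Viability was then read in the same wells as live-cell protease fluorescence (CellTiter-Fluor, 30 min).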
# [4] = biological target: Androgen receptor (Homo sapiens) (UniProt P10275); experiment: qHTS assay to identify small molecule antagonists of the androgen receptor (AR) signaling pathway using the MDA cell line in the presence of 0.5 nM R1881 (AID 1259243); also: nearly all actives have a fitted effect of over 50% in size; also: potency is read from the fitted curve at half-maximal effect
# Androgen receptor (Homo sapiens), sequence (P10275 whole entry, looked up): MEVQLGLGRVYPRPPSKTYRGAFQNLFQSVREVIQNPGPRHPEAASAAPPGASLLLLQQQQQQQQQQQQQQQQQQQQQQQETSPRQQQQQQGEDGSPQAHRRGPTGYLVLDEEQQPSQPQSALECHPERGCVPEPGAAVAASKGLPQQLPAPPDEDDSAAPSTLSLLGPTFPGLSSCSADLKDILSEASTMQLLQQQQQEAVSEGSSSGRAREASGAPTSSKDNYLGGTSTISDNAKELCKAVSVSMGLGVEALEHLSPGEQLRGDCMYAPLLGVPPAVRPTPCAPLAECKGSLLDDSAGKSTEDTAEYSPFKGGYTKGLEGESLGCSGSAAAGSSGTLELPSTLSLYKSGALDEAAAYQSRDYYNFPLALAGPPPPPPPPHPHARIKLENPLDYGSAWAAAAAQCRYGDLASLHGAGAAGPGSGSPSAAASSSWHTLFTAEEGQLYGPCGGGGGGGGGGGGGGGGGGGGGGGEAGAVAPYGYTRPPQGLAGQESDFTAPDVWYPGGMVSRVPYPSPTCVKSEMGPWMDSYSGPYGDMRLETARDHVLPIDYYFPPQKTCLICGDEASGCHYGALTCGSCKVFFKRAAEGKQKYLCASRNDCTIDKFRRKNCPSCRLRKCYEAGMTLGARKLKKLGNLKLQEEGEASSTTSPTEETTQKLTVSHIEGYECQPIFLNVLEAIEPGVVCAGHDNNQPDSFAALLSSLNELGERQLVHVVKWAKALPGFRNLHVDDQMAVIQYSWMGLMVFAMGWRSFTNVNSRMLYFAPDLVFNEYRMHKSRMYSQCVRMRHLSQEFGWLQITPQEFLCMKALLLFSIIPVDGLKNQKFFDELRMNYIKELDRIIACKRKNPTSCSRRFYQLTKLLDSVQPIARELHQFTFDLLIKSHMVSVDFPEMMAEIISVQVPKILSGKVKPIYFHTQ
# Procedure, shortened: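 MDA-kb2 cells (MMTV-luciferase, responsive to AR and GR) at 3,000/well, rested 5 h at 37C, 0% CO2, then given compounds plus 0.5 nM R1881 (final) for 16 hr. Luciferase read with ONE-Glo after 30 min at room temperature.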
# [5] = biological target: Estrogen receptor (Homo sapiens) (UniProt P03372); experiment: qHTS assay to identify small molecule antagonists of the estrogen receptor alpha (ER-alpha) signaling pathway using the BG1 cell line in the presence of 0.1 nM 17-beta-estradiol (AID 1259244); also: nearly all actives have a fitted effect of over 50% in size; also: potency is read from the fitted curve at half-maximal effect
# Estrogen receptor (Homo sapiens), sequence (P03372 whole entry, looked up): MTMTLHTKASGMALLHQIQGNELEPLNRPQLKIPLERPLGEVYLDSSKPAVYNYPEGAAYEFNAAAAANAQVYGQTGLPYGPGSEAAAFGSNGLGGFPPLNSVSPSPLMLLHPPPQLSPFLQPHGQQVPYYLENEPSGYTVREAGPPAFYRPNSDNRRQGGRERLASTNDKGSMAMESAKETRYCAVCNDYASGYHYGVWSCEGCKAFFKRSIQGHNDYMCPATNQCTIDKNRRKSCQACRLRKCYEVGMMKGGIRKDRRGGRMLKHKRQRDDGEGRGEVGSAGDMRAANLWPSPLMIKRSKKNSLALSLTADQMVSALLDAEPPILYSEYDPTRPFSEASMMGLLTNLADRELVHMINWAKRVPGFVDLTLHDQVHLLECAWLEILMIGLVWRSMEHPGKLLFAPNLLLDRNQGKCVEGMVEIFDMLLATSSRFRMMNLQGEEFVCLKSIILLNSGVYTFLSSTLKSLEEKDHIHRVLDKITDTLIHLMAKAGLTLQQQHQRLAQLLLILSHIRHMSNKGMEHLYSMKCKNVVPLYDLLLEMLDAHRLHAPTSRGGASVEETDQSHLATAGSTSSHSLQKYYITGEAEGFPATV
# Procedure, shortened: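 VM7Luc4E2 cells (endogenous full-length ER-alpha, 4×ERE-luciferase), kept 5 days in phenol red-free, charcoal-stripped FBS medium; 4,000 cells/well. Compounds added with 0.1 nM (final) 17beta-estradiol, 22 hr at 37C; luminescence read with ONE-Glo after 30 min.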
# [6] = qHTS assay to identify small molecule HDAC inhibitors (AID 1259364); also: nearly all actives have a fitted effect of over 45% in size; also: potency is read from the fitted curve at half-maximal effect
# Procedure, shortened: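 Wild-type HCT-116 cells, plated overnight at 37 C, exposed to compounds 2 hr at 37 C; luminogenic HDAC-Glo substrate then added 30 min at room temperature. Luminescence reports relative endogenous class I/II HDAC activity.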
# [7] = qHTS assay to identify small molecule HDAC inhibitors - cell viability counter screen (AID 1259365); also: series mostly up to about 92 µM; nearly all actives have a fitted effect of over 50% in size
# Procedure, shortened: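 Luminescence from CellTiter-Glo, developed 30min at room temperature, reports viability of wild-type HCT-116 cells treated 2hr with compounds at 37 C and 5% CO2 after overnight plating.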
# [8] = qHTS assay to identify small molecule agonists of the sonic hedgehog signaling (Shh) pathway - cell viability counter screen (AID 1259366); also: nearly all actives have a fitted effect of over 50% in size; also: potency is read from the fitted curve at half-maximal effect
# Procedure, shortened: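 Cytotoxicity counter screen run in the same wells as the Shh reporter assay. NIH/3T3 cells carrying a Gli1 response element–driven luciferase were treated with DMSO-dissolved compounds for 24hr, and live-cell protease activity was measured with CellTiter-Fluor.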
# [9] = qHTS assay to identify small molecule antagonists of the sonic hedgehog signaling (Shh) pathway - cell viability counter screen (AID 1259367); also: nearly all actives have a fitted effect of over 55% in size; also: potency is read from the fitted curve at half-maximal effect
# Procedure, shortened: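 NIH/3T3-derived Gli1-Luc reporter cells (2,000 per well) rested 4 hr at 37 C, then received DMSO compounds plus conditioned medium. After 23 hr of treatment, CellTiter-Fluor was added for 1 hr at 37C and fluorescence read.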
# [10] = qHTS assay to identify small molecule phospholipidosis (PLD) inducers (AID 1259344; active = well fitted curve in the direction sought with a large enough effect; an effect the other way counts as inactive or inconclusive)
# Procedure, shortened: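 HepG2 cells on collagen I, attached 4 h at 37 C, were co-treated with compound and LipidTOX Red dye for 24 h at 37 C, then fixed with paraformaldehyde plus Hoechst 33342 and imaged by high-content microscopy for phospholipid accumulation.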
SMILES,Potency [1],Potency [2],Potency [3],Potency [4],Potency [5],Potency [6],Potency [7],Potency [8],Potency [9],Potency [10]
C[C@H]1C[C@H](O)c2ccsc2S1(=O)=O,inactive,inactive,inactive,inactive,inactive,inactive,inactive,inactive,inactive,–
NCCNCCO,inactive,inactive,inactive,–,inactive,inactive,inactive,inactive,inactive,–
CN(C)CCN1C(=O)c2ccccc2N(C)c2ccccc21,inactive,inactive,inactive,–,inactive,inactive,inactive,inactive,inactive,inactive
C/C=C/C=C/C=O,inactive,inactive,inactive,inactive,inactive,–,inactive,inactive,inactive,–
O=C(/C=C/c1ccccc1)OCCc1ccccc1,inactive,inactive,inactive,inactive,inactive,30.6 µM (active),–,inactive,inactive,–
OC1(c2ccccc2)CCNCC1,inactive,inactive,inactive,inactive,–,inactive,inactive,inactive,inactive,–
CCCCOc1ccc(OCCCN2CCOCC2)cc1,inactive,inactive,inactive,–,inactive,inactive,inactive,inactive,inactive,inactive
C[C@@H]1CC(=O)NN=C1c1ccc(NN=C(C#N)C#N)cc1,inactive,21.1 µM (active) and 15 µM (active),11.9 µM (active),21.1 µM (active),inactive,–,inactive,13.3 µM (active),13.3 µM (active),inactive
CC(=O)N/N=C/c1ccc([N+](=O)[O-])o1,inactive,inactive,inactive,–,inactive,inactive,–,–,inactive,inactive
CC(C)Nc1cccnc1N1CCN(C(=O)c2cc3cc(NS(C)(=O)=O)ccc3[nH]2)CC1,inactive,inactive,inactive,–,inactive,–,inactive,inactive,inactive,inactive
CC1=Nc2ccc3ccccc3c2C1(C)C,inactive,inactive,inactive,19.3 µM (active),–,–,inactive,–,–,–
CS(=O)(=O)c1ccc(-c2cn3ccccc3n2)cc1,inactive,inactive,inactive,inactive,inactive,2.11 µM (active),–,inactive,–,–
CCOc1cccc(-n2cc(C(=O)N3CCN(c4cc(C(=O)O)c5ccccc5c4)CC3)nc2-c2ccc(C)cc2)c1,inactive,inactive,inactive,inactive,–,inactive,–,inactive,inactive,–
Cc1cscn1,inactive,inactive,inactive,inactive,inactive,–,–,inactive,inactive,–
C[C@@H](O[C@H]1OCCN(Cc2n[nH]c(=O)[nH]2)[C@H]1c1ccc(F)cc1)c1cc(C(F)(F)F)cc(C(F)(F)F)c1,16.9 µM (active),inactive,inactive,29.8 µM (active),–,inactive,inactive,–,–,–
CCC(C)COC(=O)CC(C)C (configuration not stated),inactive,inactive,inactive,–,inactive,inactive,inactive,inactive,inactive,–
CCOC(C)=O,inactive,inactive,inactive,–,inactive,inactive,inactive,inactive,inactive,inactive
OC(CCN1CCCC1)(c1ccccc1)C1CCCCC1 (configuration not stated),inactive,inactive,inactive,inactive,–,inactive,inactive,–,–,–
CC(=O)OCC(=O)NCCCOc1cccc(CN2CCCCC2)c1,inactive,inactive,inactive,inactive,–,–,inactive,inactive,inactive,inactive
O=C1Cc2ccccc2N1c1c(Cl)cccc1Cl,inactive,inactive,inactive,24.3 µM (active),61.1 µM (active),inactive,inactive,inactive,inactive,–
CCC(C)COC(C)=O (configuration not stated),inactive,inactive,inactive,–,inactive,inactive,inactive,inactive,inactive,–
C[C@]1(Cn2ccnn2)[C@H](C(=O)O)N2C(=O)C[C@H]2S1(=O)=O,inactive,inactive,inactive,–,inactive,inactive,inactive,inactive,inactive,inactive
C=C(C)[C@@H]1CCC2=CCC[C@@H](C)[C@]2(C)C1,inactive,inactive,inactive,27.3 µM (active),inactive,inactive,inactive,inactive,inactive,–
Nc1ncnc2c1ncn2[C@H]1CC[C@@H](CO)O1,inactive,inactive,inactive,–,inactive,inactive,inactive,inactive,inactive,–
C=C(C)C(=O)OCCCCCCCCCCCCC,inactive,inactive,inactive,–,inactive,inactive,inactive,inactive,inactive,–
